About 2,000 (36%) of roughly 5,500 compounds were called active. Roughly 18% stayed inconclusive and do not appear here. Cut-off read from the data, not from the text of the source: active = normalized growth mostly below about 0.91 (no sharp cut-off); inconclusive = no clear call, values can overlap the other calls; inactive = mostly above about 0.92. This is one part of the list.
Experiment: chemical genetic growth profiling, strain panel (AID 1159580);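 note: tested at 20 µM; growth read once vehicle control cultures reached saturation at 30 °C; 1 = growth at the plate median or of vehicle wells; lower values mean less growth of the strain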
Conditions: S. cerevisiae deletion strains, growth OD
[1] = locus YHR030C, strain SLT2, active compounds read low
[2] = locus YHR079C, strain IRE1, active compounds read low
[3] = locus YJL095W, strain BCK1, active compounds read low
[4] = locus YJR066W, strain TOR1, active compounds read low
[5] = locus YLR113W, strain HOG1, active compounds read low
[6] = locus YNL183C, strain NPR1, active compounds read low
[7] = locus YOR231W, strain MKK1, active compounds read low
[8] = locus YPL256C, strain CLN2, active compounds read low

Measured: normalized growth

Cc1ccc(C(O)(c2ccccc2)c2ccccc2)c2ccccc12
inactive: locus YAR019C, strain CDC15, active compounds read low 0.992 | locus YBL105C, strain PKC1, active compounds read low 0.985 | locus YBR135W, strain CKS1, active compounds read low 0.98 | locus YBR136W, strain MEC1, active compounds read low 0.983 | locus YBR160W, strain CDC28, active compounds read low 0.985 | locus YDL017W, strain CDC7, active compounds read low 0.992 | locus YDL028C, strain MPS1, active compounds read low 0.985 | locus YDL101C, strain DUN1, active compounds read low 0.97 | locus YDL108W, strain KIN28, active compounds read low 0.981 | locus YDL132W, strain cdc53, active compounds read low 0.976 | locus YDL214C, strain PRR2, active compounds read low 0.963 | locus YDR052C, strain DBF4, active compounds read low 0.992 | locus YDR054C, strain cdc34, active compounds read low 0.988 | locus YDR226W, strain ADK1, active compounds read low 0.983 | locus YDR477W, strain SNF1, active compounds read low 0.975 | locus YER123W, strain YCK3, active compounds read low 1 | locus YER133W, strain GLC7, active compounds read low 0.998 | locus YFL009W, strain cdc4, active compounds read low 0.982 | locus YFL029C, strain CAK1, active compounds read low 0.993 | locus YFR003C, strain YPI1, active compounds read low 0.988 | locus YFR019W, strain FAB1, active compounds read low 0.952 | locus YFR028C, strain CDC14, active compounds read low 0.979 | locus YGR040W, strain KSS1, active compounds read low 0.947 | locus YGR052W, strain FMP48, active compounds read low 0.982 | locus YGR092W, strain DBF2, active compounds read low 0.907 | [1] 1.02 | [2] 0.996 | locus YHR082C, strain KSP1, active compounds read low 1 | locus YHR205W, strain SCH9, active compounds read low 0.858 | locus YIL147C, strain SLN1, active compounds read low 0.993 | [3] 0.904 | locus YJL128C, strain PBS2, active compounds read low 0.926 | locus YJL157C, strain FAR1, active compounds read low 0.997 | locus YJR016C, strain ILV3, active compounds read low 0.995 | locus YJR066W, strain TOR1 (second series), active compounds read low 0.963 | [4] 1.01 | locus YKL048C, strain ELM1, active compounds read low 0.965 | locus YKL067W, strain YNK1, active compounds read low 0.975 | locus YKL101W, strain HSL1, active compounds read low 0.953 | locus YKL193C, strain SDS22, active compounds read low 0.989 | locus YKL203C, strain TOR2, active compounds read low 1.01 | [5] 0.936 | locus YLR133W, strain CKI1, active compounds read low 0.949 | locus YLR403W, strain SFP1, active compounds read low 0.916 | locus YML070W, strain DAK1, active compounds read low 0.959 | locus YMR001C, strain CDC5, active compounds read low 0.988 | locus YMR205C, strain PFK2 (second series), active compounds read low 0.976 | locus YMR277W, strain FCP1, active compounds read low 0.991 | locus YNL006W, strain LST8, active compounds read low 0.984 | locus YNL020C, strain ARK1, active compounds read low 0.955 | locus YNL161W, strain CBK1, active compounds read low 0.98 | [6] 0.987 | locus YNL207W, strain RIO2, active compounds read low 0.991 | locus YNL222W, strain SSU72, active compounds read low 0.983 | locus YNL307C, strain MCK1 (second series), active compounds read low 0.904 | locus YOL078W, strain AVO1, active compounds read low 0.979 | locus YOL136C, strain PFK27, active compounds read low 0.929 | locus YOR061W, strain CKA2, active compounds read low 0.979 | locus YOR119C, strain RIO1, active compounds read low 1.05 | [7] 0.966 | locus YOR329C, strain SCD5, active compounds read low 0.992 | locus YPL031C, strain PHO85, active compounds read low 0.983 | locus YPL153C, strain RAD53, active compounds read low 1 | locus YPL204W, strain HRR25, active compounds read low 0.956 | locus YPL209C, strain IPL1, active compounds read low 0.983 | [8] 1.04 | locus YPR025C, strain CCL1, active compounds read low 0.99 | locus YPR106W, strain ISR1, active compounds read low 0.97 | locus YPR111W, strain DBF20, active compounds read low 0.953 | strain NNK1, active compounds read low 0.976 | strain TSCII, active compounds read low 0.982

CCCCCCCCCCCCCCCCCCCCCCO
inactive: [1] 1.08 | [2] 0.973 | [3] 0.989 | [4] 0.967 | [5] 0.965 | [6] 0.916 | [7] 0.99 | [8] 0.99

— PubChem BioAssay AID1159580 (chemical genetic matrix, 2015)
